The results in this text go back to PubChem BioAssay AID504327 (National Center for Advancing Translational Sciences (NCATS), 2011).

Screen size: about 390,000 compounds; about 820 (0.21%) were called active. A call without a number means that no potency is given here. Roughly 3% stayed inconclusive and do not appear here. Calls come from the whole dose curve; as a rule, active = well fitted inhibition curve with a large enough effect; inconclusive = small, poorly fitted or top-dose-only effect, or another doubt; inactive = no such curve, though single readings can be large or run the other way. The sample as a whole holds a higher share of actives than the screen did.
Potency is the fitted concentration of half-maximal effect.

For this assay, the target named is Histone acetyltransferase KAT2A (Homo sapiens) (UniProt Q92830). Put plainly: qHTS Assay for Inhibitors of GCN5L2. The note with it: GCN5L2 HAT assay, ThioGlo1 CoA-SH fluorescence; series mostly up to 58.9 µM. The text has this: Histone acetyltransferase (HAT) enzymes transfer a […] group from acetyl-coenzyme A to the epsilon-amino group of conserved lysine residues of N-terminal histone tails. Acetylation results in charge neutralization of this positively charged amino acid, decreasing interactions with the […] backbone and making the DNA more accessible for transcription. HATs have been recognized as an emerging drug target for treatment of cancer, diabetes, asthma, chronic obstructive pulmonary disease, cardiac disease, and viral infection. Protein identified with HAT activity include the […] like 2 (GCN5L2, a.ka. Histone acetyltransferase KAT2A) which acetylates histone H3 at Lys9, 14, 18, 13, and to lesser extent histones H4 and H2B. This activates transcription of the gene by modulating chromatin structure and installing the acetyllysine recognition mark for bromodomain-containing coactivator proteins.
Sequence of Histone acetyltransferase KAT2A (Homo sapiens) (Q92830 whole entry, looked up): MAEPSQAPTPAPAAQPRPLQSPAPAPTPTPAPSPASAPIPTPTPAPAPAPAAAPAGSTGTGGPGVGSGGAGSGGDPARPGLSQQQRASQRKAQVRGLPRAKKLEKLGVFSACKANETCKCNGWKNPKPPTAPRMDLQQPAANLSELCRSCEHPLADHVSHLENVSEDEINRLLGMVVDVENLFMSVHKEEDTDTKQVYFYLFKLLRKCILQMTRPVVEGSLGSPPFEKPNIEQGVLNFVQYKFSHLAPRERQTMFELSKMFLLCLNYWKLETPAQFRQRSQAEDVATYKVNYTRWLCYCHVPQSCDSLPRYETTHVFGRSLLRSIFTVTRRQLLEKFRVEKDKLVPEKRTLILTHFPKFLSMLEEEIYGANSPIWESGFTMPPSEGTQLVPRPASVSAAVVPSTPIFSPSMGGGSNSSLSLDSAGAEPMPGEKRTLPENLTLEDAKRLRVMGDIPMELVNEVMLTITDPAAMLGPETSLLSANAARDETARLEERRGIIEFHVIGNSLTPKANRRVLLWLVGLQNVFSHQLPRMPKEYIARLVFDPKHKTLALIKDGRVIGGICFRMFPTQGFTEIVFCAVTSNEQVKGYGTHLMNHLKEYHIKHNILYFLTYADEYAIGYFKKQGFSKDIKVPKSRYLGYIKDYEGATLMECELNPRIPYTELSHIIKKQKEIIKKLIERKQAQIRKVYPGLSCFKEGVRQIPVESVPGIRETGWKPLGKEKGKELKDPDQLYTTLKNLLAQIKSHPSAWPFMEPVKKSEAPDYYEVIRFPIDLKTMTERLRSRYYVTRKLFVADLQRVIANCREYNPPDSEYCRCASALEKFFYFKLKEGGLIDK
A quantitative high throughput screen was developed to identify small molecule inhibitors. The assay is based on the principle that it measures formation of reduced CoA with the pro-fluorescent maleimide derivative ThioGlo1 that becomes fluorescent upon reaction with the free thiol of CoA.
A large number of artifacts are expected in this primary screen, compounded by the assay format (fluorescent artifacts) and by the high top concentration tested for each substance. This BioAssay data deposition should be used with caution, and counterscreen and secondary assay validation is essential since very few actives from the primary screen are expected to be true inhibitors of GCN5L2.
[2] Yasgar, et al. Compound Management for Quantitative High-Throughput Screening. JALA. 2008 Apr;13(2):79-89.
[3] Inglese, et al. Quantitative high-throughput screening: a titration-based approach that efficiently identifies biological activities in large chemical libraries. Proc Natl Acad Sci. 1;103(31):11473-8. 2006. PMID: 16864780
NIH Molecular Libraries Probe Production Network [MLPCN]
NIH Chemical Genomics Center [NCGC]
Structural Genomics Consortium (SGC)
To each well of a 1,536w plate, 3ul of GCN5L2 (final concentration 20nM, in 50mM HEPES, 0.1mM EDTA (pH 7.5), 0.01% Tween-20 buffer) are added using a Kalypsys dispenser. Only buffer is added to some wells as a control. A Kalypsys pin-tool transferred 23nl of library compound solution in DMSO to each well, as well as the control inhibit garcinol. . Following a 15 min incubation of enzyme with compounds at room temperature, 1ul mixture of ThioGlo1 (50uM final), H3(1-25) peptide (75uM final), and Acetyl-CoA (70uM final) is added. Plates are read immediately on the ViewLux (PerkinElmer) (Ex340nm/Em540nm) for a 0 min read, incubated for 20 min at room temperature, and read again on the ViewLux with the same settings. The initial read was carried out to identify compounds that are potentially fluorescent.
(In general: Quantitative high-throughput screening tests each substance at several concentrations.)
For the molecule `CC(C)=CCC/C(C)=C/CC/C(C)=C/CC/C(C)=C/CO`, the Potency result was “inactive”.

For the molecule `CCN(c1ccccc1)S(=O)(=O)c1cc(C(=O)NCc2ccccn2)ccc1C`, the Potency entry was “inactive”.

As for `COc1ccc(CNC(=O)C(Cc2ccccc2)n2cccc2)cc1` (stereo unspecified), the Potency entry is “inactive”.

With `CCCc1cc(=S)n2c([nH]c3ccccc32)c1C#N`, the Potency is 22.4 µM (active).

For `C=CCC1CCC(=O)N2CCCC12` (stereo unspecified), the Potency result was “inactive”.

On to `CC(C)c1ccc(Cn2c(COc3ccccc3)nc3ccccc32)cc1`, for which the Potency entry was “inactive”.

For `Oc1ccc(Cl)c2c1CCC2`, the Potency result is “inactive”.

Consider `C=C1O[C@@](CO)(n2cnc3c(N)ncnc32)[C@H](O)[C@@H]1O`, for which the Potency entry was “inactive”.

As to `COc1ccc2[nH]cc(CCNc3ncnc4ccc(-c5ccc(C(=O)N(C)C)cc5)cc34)c2c1`, the Potency entry is “inactive”.

For the molecule `Cc1ccc(/C(=C/CN2CCCC2)c2ccccn2)cc1`, the Potency entry is “inactive”.

Regarding `C=C1C(=O)C23C(O)C1CCC2[C@]12COC3(O)C(O)C1C(C)(C)CC[C@H]2O` (stereo partly specified), the Potency entry was “inactive”.

`CC(=O)N1CCN(C(=O)c2cc(-c3ccc(C)o3)nc3ccccc23)CC1`: the Potency is 20 µM (active).

Regarding `COc1ccc(-c2nc3ccc(C(=O)NCc4ccc(C)cc4)cc3nc2-c2ccc(OC)cc2)cc1`, the Potency result is “inactive”.

With `COCCn1c(=O)c(CCc2ccccc2)nc2cncnc21`, the Potency entry is “inactive”.

Take `COc1ccc(CNc2ncnc3ccc(-c4cccnc4)cc23)c(OC)c1`: the Potency entry is “inactive”.

In the case of `O=C1C(c2[nH]c3ccccc3c2O)=Nc2ccccc21`, the Potency entry was “inactive”.

With `COCCNC(=O)Nc1ccc2nc(-c3ccco3)c(-c3ccco3)nc2c1`, the Potency was 17.8 µM (active).

`O=Cc1c(N2CCN(c3cccc(Cl)c3)CC2)nc2ccccn2c1=O`: the Potency entry was “inactive”.

For `C=CCOC(=O)C(=C)C`, the Potency result was “inactive”.

Consider `Cc1ccccc1-c1ccc(C(=O)O)s1`, for which the Potency result was “inactive”.

`CCCCC/C=C\CC1OC1CCCCCCCC(=O)O` (stereo unspecified): the Potency result was “inactive”.

On to `OCCN1CCN(CC/C=C2\c3ccccc3Sc3ccc(C(F)(F)F)cc32)CC1`, for which the Potency result is “inactive”.

Consider `CC1(C)C=CC(=O)[C@]2(C)C1CC(=O)[C@]1(C)C2CC[C@@]2(C)C(c3ccoc3)OC(=O)C3OC321` (stereo partly specified), for which the Potency result was “inactive”.

Take `NCCCNCCCCN(CCCN)/[N+]([O-])=N/O`: the Potency entry is “inactive”.

Consider `Fc1ccc(Cl)cc1-c1nc(Nc2ccncc2)c2nccnc2n1`, for which the Potency result is “inactive”.

As for `NC(=O)C(=O)N/N=C/c1ccc([N+](=O)[O-])o1`, the Potency entry is “inactive”.

Take `CN1CCN(c2ncc3nc(-c4ccc(Cl)cc4)c(=O)n(-c4ccccc4)c3n2)CC1`: the Potency result was “inactive”.

With `O=C(Cc1ccccc1)Nc1c(C(=O)N2CCCCCC2)cnn1-c1ccccc1`, the Potency entry was “inactive”.

In the case of `COC(=O)c1sc2[nH]c(=S)n(N)c(=O)c2c1C`, the Potency result is “inactive”.

As to `Cc1cn([C@H]2CC(F)[C@@H](CO)O2)c(=O)[nH]c1=O` (stereo partly specified), the Potency result was “inactive”.

With `Oc1ccc(-c2c(-c3ccccc3)nn3c(C(F)(F)F)cc(C(F)(F)F)nc23)cc1`, the Potency entry is “inactive”.

Regarding `Oc1ccc2c(c1)OCC1c3cc4c(cc3OC21)OCO4` (stereo unspecified), the Potency entry was “inactive”.

Turning to `O=P(O)(O)C(O)c1ccc2ccccc2c1` (stereo unspecified), the Potency entry is “inactive”.

Turning to `O=c1c(-c2cc(F)cc(F)c2)nc2cnc(Oc3ccccc3)nc2n1C[C@H]1CCCO1`, the Potency entry was “inactive”.

As to `COC(=O)N1CCC2(CCCN(c3ccncc3)C2)CC1`, the Potency result was “inactive”.

Regarding `Cc1cccn2c(=O)c(C=O)c(Nc3ccc(S(N)(=O)=O)cc3)nc12`, the Potency entry was “inactive”.

As for `O=C(Oc1cc(OC(=O)c2ccccc2)c2c(c1)OC(c1ccc(OC(=O)c3ccccc3)c(OC(=O)c3ccccc3)c1)[C@@H](OC(=O)c1ccccc1)C2)c1ccccc1` (stereo partly specified), the Potency entry is “inactive”.

With `COc1ccc(CNc2ncncc2-c2ccccc2OC)c(OC)c1`, the Potency result was “inactive”.

In the case of `N#CCCn1c(=O)c(-c2cc(F)cc(F)c2)nc2cnc(Oc3ccccc3)nc21`, the Potency entry was “inactive”.

On to `O=c1c(-c2ccc(F)cc2)nc2cnc(N3CCNCC3)nc2n1Cc1cccs1`, for which the Potency result is “inactive”.

Consider `CC(=O)NC(=O)c1ccccc1O`, for which the Potency entry was “inactive”.

With `Cc1c(C)n(Cc2ccc(Cl)cc2)c2ccc(C(=O)N3CCN(c4ccccc4F)CC3)cc12`, the Potency result was “inactive”.

Turning to `CC(O)[C@@H](N)C(=O)O` (stereo partly specified), the Potency result was “inactive”.

For the molecule `O=C(c1ccco1)N1CCC[C@@]2(CCN(c3ccccc3)C2)C1`, the Potency entry is “inactive”.

Consider `Cc1cnc(CNc2cc(-c3c(C)noc3C)ncn2)cn1`, for which the Potency result was “inactive”.

Regarding `COCCn1c(=O)c(-c2cccs2)nc2cncnc21`, the Potency entry is “inactive”.

`Nc1nc2c(ncn2[C@@H]2O[C@H](COP(=O)(O)OP(=O)(O)OP(=O)(O)O)[C@@H](O)C2O)c(=O)[nH]1` (stereo partly specified): the Potency result was “inactive”.

As to `CC(=O)OCC(=O)[C@@]1(O)CCC2C3CCC4=CC(=O)CC[C@]4(C)C3C(=O)C[C@]21C` (stereo partly specified), the Potency entry is “inactive”.

For the molecule `CCCCCCCC/C=C\CCCCCCCC(=O)OC[C@H](CO)OC(C)=O`, the Potency entry was “inactive”.

For the molecule `Cc1ccccc1CSCCNC(=O)c1ccc(N(C)S(=O)(=O)c2ccccc2)cc1`, the Potency is 2.24 µM (active).

As to `CCOC(=O)c1sc(=S)n2c1[nH]c(=O)c1ccc(C(=O)OC)cc12`, the Potency was 35.5 µM (active).

Consider `CC(=O)N1CCN(C(=O)c2cc(-c3ccc(Cl)s3)nc3ccccc23)CC1`, for which the Potency entry was “inactive”.

With `C[C@]12CC[C@@H]3C(=CCc4cc(O)ccc43)[C@@H]1CCC2=O`, the Potency result was “inactive”.

Take `O=C(Nc1cccc(C(F)(F)F)c1)c1ccc(N2CCNCC2)c([N+](=O)[O-])c1`: the Potency result is “inactive”.

Take `COc1ccc(N2CCN(S(=O)(=O)c3ccc4c(c3)NC(=O)C(C)C(=O)N4)CC2)cc1` (stereo unspecified): the Potency result is “inactive”.

For the molecule `COc1ccc(C(=O)N2CCC3(CC2)CCN(c2ccccn2)CC3)cc1`, the Potency result is “inactive”.

Turning to `CCC(CCC(C)C1CCC2C3CC=C4CC(O)CC[C@@]4(C)C3CC[C@@]12C)C(C)C` (stereo partly specified), the Potency result was “inactive”.

Take `CCOCCOC(=O)C(C)Oc1ccc(Oc2ncc(C(F)(F)F)cc2Cl)cc1` (stereo unspecified): the Potency result is “inactive”.

As for `CCCCCCCCCCCC(=O)O`, the Potency result was “inactive”.

`Cn1cc(-c2nc3cncnc3n(-c3ccccc3)c2=O)c2ccccc21`: the Potency entry is “inactive”.

In the case of `CC(CCC(=O)O)C1CCC2C3C(O)C[C@@H]4CC(O)CC[C@@]4(C)C3CC[C@@]12C` (stereo partly specified), the Potency result was “inactive”.

Turning to `Cc1nc2cnc(N3CCNCC3)nc2n(CCc2ccccc2)c1=O`, the Potency entry was “inactive”.

`Nc1ncnc2c1ncn2C1CC(O)C(CO)O1` (stereo unspecified): the Potency entry was “inactive”.

Regarding `Cn1cc(-c2nc3cnc(N4CCNCC4)nc3n(CCC#N)c2=O)c2ccccc21`, the Potency result was “inactive”.

With `COc1ccc(CNc2ncncc2-c2ccccc2C)c(OC)c1`, the Potency result is “inactive”.

As to `O=C(c1cc(C(F)(F)F)cc(C(F)(F)F)c1)N1CCC[C@@]2(CCN(c3ccccn3)C2)C1`, the Potency entry is “inactive”.
